In PubChem BioAssay (EPA / NIEHS):
More than one record can exist for a structure, and the calls need not agree. The source made the active and inactive calls. The calls were made as follows: active = hit-call score of the fitted dose curve at least 0.9, where 1 is the maximum; inactive = score below 0.9.

What was measured:
Details in all cases: mRNA level, 48 h; actives raise or lower the signal
[1] = read-out: Cytochrome P450 (CYP24A1), CYP24A1 (gene 1591); experiment: LTEA_HepaRG_CYP24A1: Life Technologies and Expression Analysis (LTEA) Assay for Cytochrome P450 (CYP24A1) using HepaRG (AID 2283478)
How it was run: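 HepaRG cells plated 48 h, then exposed in duplicate in serum-free induction medium for 48 h to 8-point half-log series from 100 uM in 0.5% DMSO. CYP24A1 mRNA by Fluidigm qRT-PCR, normalized to ACTB, GAPDH, POLR2A; bidirectional fit versus DMSO.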

[2] = read-out: Cytochrome P450 (CYP1A2), CYP1A2 (gene 1544); experiment: LTEA_HepaRG_CYP1A2: Life Technologies and Expression Analysis (LTEA) Assay for Cytochrome P450 (CYP1A2) using HepaRG (AID 2283479)
How it was run: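 Differentiated human HepaRG cells in serum-free induction medium exposed 48 hours in duplicate to 8 half-log concentrations from 100 uM, 0.5% DMSO. CYP1A2 mRNA quantified by qRT-PCR, normalized to ACTB, GAPDH and POLR2A; bidirectional fitting versus DMSO.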

[3] = read-out: cysteine-aspartic acid protease (CASP8), CASP8 (gene 841); experiment: LTEA_HepaRG_CASP8: Life Technologies and Expression Analysis (LTEA) Assay for cysteine-aspartic acid protease (CASP8) using HepaRG (AID 2283480)
How it was run: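 qRT-PCR readout of CASP8 mRNA, normalized to three housekeeping genes, after 48 h chemical exposure of HepaRG cells; 8-point half-log series, top 100 uM, 0.5% DMSO vehicle. Bidirectional curve fitting against DMSO baseline.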

[4] = read-out: Cytochrome P450 (CYP2B6), CYP2B6 (gene 1555); experiment: LTEA_HepaRG_CYP2B6: Life Technologies and Expression Analysis (LTEA) Assay for Cytochrome P450 (CYP2B6) using HepaRG (AID 2283481)
How it was run: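 Differentiated human HepaRG cells in serum-free induction medium, dosed in duplicate for 48 h over 8 half-log concentrations topping at 100 uM (0.5% DMSO). CYP2B6 mRNA measured by TaqMan qRT-PCR, normalized to ACTB, GAPDH, POLR2A; bidirectional fit versus DMSO.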

[5] = read-out: Cytochrome P450 2C19 (Homo sapiens) (UniProt P33261); experiment: LTEA_HepaRG_CYP2C19: Life Technologies and Expression Analysis (LTEA) Assay for CYP2C19 using HepaRG (AID 2283482)
How it was run: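 Differentiated HepaRG cells in serum-free induction medium exposed 48 h in duplicate, 8 concentrations from 100 uM by half-log steps in 0.5% DMSO. CYP2C19 mRNA measured by TaqMan qRT-PCR, normalized to ACTB, GAPDH, POLR2A. Bidirectional fit versus DMSO.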

[6] = read-out: CYP2C8 (gene 1558); experiment: LTEA_HepaRG_CYP2C8: Life Technologies and Expression Analysis (LTEA) Assay for CYP2C8 using HepaRG (AID 2283483)
How it was run: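 HepaRG (human liver line), 48 h chemical exposure, 8-pt half-log series from 100 uM, 0.5% DMSO vehicle. Readout: CYP2C8 transcript by qRT-PCR, housekeeping-normalized. Bidirectional fit vs DMSO baseline.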

[7] = read-out: CYP2E1 (gene 1571); experiment: LTEA_HepaRG_CYP2E1: Life Technologies and Expression Analysis (LTEA) Assay for CYP2E1 using HepaRG (AID 2283485)
How it was run: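 CYP2E1 transcript was measured by TaqMan qRT-PCR in human HepaRG cultures after 48 h chemical exposure (top 100 uM, half-log steps, 0.5% DMSO vehicle). Housekeeping-gene normalization; gain or loss fitted relative to DMSO baseline.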

[8] = read-out: CYP4A11 (gene 1579); experiment: LTEA_HepaRG_CYP4A11: Life Technologies and Expression Analysis (LTEA) Assay for CYP4A11 using HepaRG (AID 2283486)
How it was run: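 Differentiated HepaRG cells, 48 h after plating, exposed in duplicate for 48 h to 8 half-log concentrations up to 100 uM in 0.5% DMSO in serum-free induction medium. CYP4A11 mRNA measured by TaqMan qRT-PCR, normalized to ACTB, GAPDH and POLR2A.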

[9] = read-out: CYP2C9 (gene 1559); experiment: LTEA_HepaRG_CYP2C9: Life Technologies and Expression Analysis (LTEA) Assay for CYP2C9 using HepaRG (AID 2283484)
How it was run: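 HepaRG, 48 h dosing, 8-pt half-log series, top 100 uM, 0.5% DMSO vehicle. Read-out: CYP2C9 transcript by TaqMan qRT-PCR, housekeeping-normalized (ACTB/GAPDH/POLR2A). Gain or loss fitted vs DMSO baseline.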

[10] = read-out: Cytochrome P450 3A4 (Homo sapiens) (UniProt P08684); experiment: LTEA_HepaRG_CYP3A4: Life Technologies and Expression Analysis (LTEA) Assay for CYP3A4 using HepaRG (AID 2283487)
How it was run: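 HepaRG, 48 h exposure, 8-pt CRC from 100 uM (half-log), 0.5% DMSO, duplicates; serum-free induction medium. Readout: CYP3A4 mRNA, qRT-PCR, ACTB/GAPDH/POLR2A normalization. Bidirectional fit vs DMSO.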

Cytochrome P450 3A4 (Homo sapiens), sequence (P08684 whole entry, looked up): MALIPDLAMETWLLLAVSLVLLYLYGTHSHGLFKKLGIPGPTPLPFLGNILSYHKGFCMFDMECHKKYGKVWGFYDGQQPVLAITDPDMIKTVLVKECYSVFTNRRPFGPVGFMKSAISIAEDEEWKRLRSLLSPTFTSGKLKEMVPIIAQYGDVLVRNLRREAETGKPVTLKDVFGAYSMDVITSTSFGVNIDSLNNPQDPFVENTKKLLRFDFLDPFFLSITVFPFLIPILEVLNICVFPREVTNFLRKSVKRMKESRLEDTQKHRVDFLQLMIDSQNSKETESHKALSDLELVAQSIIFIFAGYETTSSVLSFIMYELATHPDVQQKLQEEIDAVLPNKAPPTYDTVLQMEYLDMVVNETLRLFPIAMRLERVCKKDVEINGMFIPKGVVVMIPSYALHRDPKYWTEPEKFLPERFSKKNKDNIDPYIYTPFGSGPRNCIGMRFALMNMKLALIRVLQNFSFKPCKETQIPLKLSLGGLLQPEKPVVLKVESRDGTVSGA
Cytochrome P450 2C19 (Homo sapiens), sequence (P33261 whole entry, looked up): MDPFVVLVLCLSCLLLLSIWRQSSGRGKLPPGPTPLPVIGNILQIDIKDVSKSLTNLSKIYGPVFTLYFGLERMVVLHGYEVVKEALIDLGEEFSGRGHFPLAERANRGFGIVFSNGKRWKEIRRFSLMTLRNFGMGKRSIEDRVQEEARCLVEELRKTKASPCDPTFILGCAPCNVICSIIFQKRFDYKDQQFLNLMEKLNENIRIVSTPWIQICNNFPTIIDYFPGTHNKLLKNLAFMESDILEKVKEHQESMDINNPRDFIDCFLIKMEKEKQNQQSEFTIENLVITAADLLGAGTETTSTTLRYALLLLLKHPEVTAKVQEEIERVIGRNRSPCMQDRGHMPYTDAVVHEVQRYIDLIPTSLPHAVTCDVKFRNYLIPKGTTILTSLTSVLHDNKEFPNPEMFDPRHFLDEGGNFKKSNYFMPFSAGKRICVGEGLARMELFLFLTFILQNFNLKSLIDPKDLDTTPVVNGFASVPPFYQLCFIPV

## CC[C@H](c1ccc(O)cc1)[C@@H](CC)c1ccc(O)cc1
[1]
  AC50: 83.4 µM (active)
[2]
  outcome: inactive
[3]
  outcome: inactive
[4]
  AC50: 79.4 µM (active)
[5]
  AC50: 80.3 µM (active)
[6]
  outcome: inactive
[7]
  AC50: 87.9 µM (active)
[8]
  AC50: 76.7 µM (active)

## CN1CCC[C@H]1c1cccnc1
[1]
  outcome: inactive
[2]
  outcome: inactive
[3]
  outcome: inactive
[4]
  outcome: inactive
[5]
  outcome: inactive
[6]
  outcome: inactive
[7]
  outcome: inactive
[8]
  outcome: inactive

## C=C(C)C(=O)OCCC(F)(F)C(F)(F)C(F)(F)C(F)(F)C(F)(F)C(F)(F)F
[1]
  outcome: inactive
[2]
  outcome: inactive
[3]
  outcome: inactive
[4]
  AC50: 11.8 µM (active)
[5]
  outcome: inactive
[6]
  outcome: inactive
[9]
  outcome: inactive
[7]
  AC50: 20.1 µM (active)
[8]
  outcome: inactive

## COCC(C)O (stereo not given)
[1]
  outcome: inactive
[2]
  outcome: inactive
[3]
  outcome: inactive
[4]
  outcome: inactive
[5]
  outcome: inactive
[6]
  outcome: inactive
[7]
  outcome: inactive
[8]
  outcome: inactive

## Oc1cccc(O)c1
[1]
  outcome: inactive
[2]
  outcome: inactive
[3]
  outcome: inactive
[4]
  outcome: inactive
[5]
  outcome: inactive
[6]
  outcome: inactive
[9]
  outcome: inactive
[7]
  outcome: inactive
[8]
  outcome: inactive

## O=[N+]([O-])c1ccc(O)cc1
[1]
  outcome: inactive
[2]
  outcome: inactive
[3]
  outcome: inactive
[4]
  AC50: 19.9 µM (active)
  outcome: inactive
[5]
  outcome: inactive
[6]
  outcome: inactive
[9]
  outcome: inactive
[7]
  outcome: inactive
[8]
  outcome: inactive
[10]
  outcome: inactive

## CCCCCCCCCCCCN1CCCC1=O
[1]
  outcome: inactive
[2]
  outcome: inactive
[3]
  outcome: inactive
[4]
  outcome: inactive
[5]
  outcome: inactive
[6]
  outcome: inactive
[9]
  outcome: inactive
[7]
  outcome: inactive
[8]
  outcome: inactive
[10]
  outcome: inactive

## Cc1cc(CCN2CCN(c3nsc4ccccc34)CC2)cc2c1NC(=O)CC2(C)C
[1]
  outcome: inactive
[2]
  AC50: 12.6 µM (active)
[3]
  outcome: inactive
[4]
  AC50: 79.7 µM (active)
[5]
  AC50: 88.4 µM (active)
[6]
  AC50: 82.5 µM (active)
[7]
  AC50: 66.2 µM (active)
[8]
  AC50: 63.9 µM (active)

## COC(=O)CCCCC(=O)OC
[1]
  outcome: inactive
[2]
  outcome: inactive
[3]
  outcome: inactive
[4]
  outcome: inactive
[5]
  outcome: inactive
[6]
  outcome: inactive
[7]
  outcome: inactive
[8]
  outcome: inactive

## CN(C)C=O
[1]
  outcome: inactive
[2]
  outcome: inactive
[3]
  outcome: inactive
[4]
  outcome: inactive
[5]
  outcome: inactive
[6]
  outcome: inactive
[9]
  outcome: inactive
[7]
  outcome: inactive
[8]
  outcome: inactive

## c1ccc2cc3c(ccc4ccccc43)cc2c1
[1]
  outcome: inactive
[2]
  AC50: 1.99 µM (active)
[3]
  outcome: inactive
[4]
  AC50: 9.39 µM (active)
[5]
  AC50: 15.2 µM (active)
[6]
  AC50: 13.7 µM (active)
[9]
  AC50: 11.8 µM (active)
[7]
  AC50: 22.3 µM (active)
[8]
  AC50: 32.8 µM (active)

## CC(C)(C)c1ccc(O)c(C(C)(C)C)c1
[1]
  AC50: 0.01 µM (active)
[2]
  AC50: 0.104 µM (active)
[3]
  outcome: inactive
[4]
  outcome: inactive
[5]
  outcome: inactive
[6]
  outcome: inactive
[9]
  outcome: inactive
[7]
  outcome: inactive
[8]
  outcome: inactive
[10]
  AC50: 50 µM (active)

## Cc1cc(C)c(O)c(C)c1
[1]
  outcome: inactive
[2]
  outcome: inactive
[3]
  outcome: inactive
[4]
  AC50: 3.65 µM (active)
[5]
  AC50: 9.18 µM (active)
[6]
  AC50: 5.03 µM (active)
[9]
  AC50: 6.31 µM (active)
[7]
  AC50: 13.4 µM (active)
[8]
  outcome: inactive

## CC(=O)CC(C)(C)O
[1]
  outcome: inactive
[2]
  outcome: inactive
[3]
  outcome: inactive
[4]
  outcome: inactive
[5]
  outcome: inactive
[6]
  outcome: inactive
[9]
  outcome: inactive
[7]
  outcome: inactive
[8]
  outcome: inactive

## OC1CCC(C2CCCCC2)CC1 (stereo not given)
[1]
  outcome: inactive
[2]
  outcome: inactive
[3]
  outcome: inactive
[4]
  outcome: inactive
[5]
  outcome: inactive
[6]
  outcome: inactive
[9]
  outcome: inactive
[7]
  outcome: inactive
[8]
  outcome: inactive
[10]
  outcome: inactive
